This passage reports Potency results from PubChem BioAssay (NCATS).

Results filed as inconclusive are left out. The source made the active and inactive calls. Calls follow the shape of the dose curve; as a rule, active = well fitted inhibition curve with a large enough effect; inconclusive = small, poorly fitted or top-dose-only effect; inactive = flat fitted curve, though single readings scatter.

Test in all cases: qHTS profiling for inhibitors of Plasmodium falciparum proliferation (AID 504749); also: nearly all actives have a fitted effect of over 60% in size
What all share (conditions): P. falciparum in erythrocytes, SYBR Green DNA, 72 h; series mostly up to 28.7 µM
(In qHTS, concentration-response curves come from the screen itself.)

The subject of one test is DIV17. A digest of the protocol: (§1)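 Each compound contacts P. falciparum-infected red blood cells for 72 h at 37 C; lysis buffer (Tris, EDTA, saponin, Triton X, SYBR Green I) is added and fluorescence measured next morning; values normalized to controls.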
Another test relates to Dd2. The method, boiled down: as §1
The test system of another test is ECU. The method, boiled down: as §1
For a further test, the system named is FAB9. A digest of the protocol: as §1
The subject of the next test is GB4. The method, boiled down:
as §1

A further test relates to HB3. The method, boiled down:
as §1

A further test relates to ICS. A digest of the protocol:
as §1

The next test has as its system JCK. A digest of the protocol: as §1
The next test has as its system N140. A digest of the protocol: as §1
In another test the test system is P93_24. A digest of the protocol:
as §1

Another test has as its system P94_40. A digest of the protocol:
as §1

A further test concerns PAD. The method, boiled down: as §1
A further test concerns PC15. A digest of the protocol: as §1
In a further test the test system is PC26. The method, boiled down:
as §1

Another test has as its system PC49. A digest of the protocol:
as §1

The test system of another test is SC27B. The method, boiled down:
as §1

A further test deals with TAB109. The method, boiled down:
as §1

The next test deals with TAB113. The method, boiled down:
as §1

The subject of the next test is DIV30. A digest of the protocol:
as §1

The next test concerns DIV14. A digest of the protocol:
as §1
Potency is read from the fitted curve at half-maximal effect.

For the compound `Cc1ccc(C(C)C)cc2c(C)ccc1-2`, the Potency result in the test on DIV17, in the test on Dd2, with ECU, in the test with FAB9, in the test with GB4 and in the test with HB3 was “inactive” throughout. Besides, the Potency result in the test with ICS, in the test on JCK, in the test with N140, with P93_24, in the test on P94_40 and in the test with PAD was “inactive” throughout. The Potency result with PC15, in the test with PC26, in the test on PC49, in the test on SC27B, in the test with TAB109 and with TAB113 was “inactive” in each case.
As for `NC(=O)N/N=C/c1ccc([N+](=O)[O-])o1`, the Potency with Dd2 is 10 µM (active); in the test with GB4, 13.5 µM (active); with HB3, 11.2 µM (active); in the test with ICS it was 11.2 µM (active); with N140, 11.2 µM (active); with P93_24, 8.91 µM (active). In addition, the Potency in the test on SC27B and with TAB109 was 12.6 µM (active) each time. Besides, the Potency entry in the test with FAB9 and in the test with JCK was “inactive” in each case.
For `Cc1ccc2nc(N)[nH]c(=O)c2c1Sc1ccncc1`, the Potency result in the test with DIV30 and with PC26 was “inactive” throughout. The Potency was 11.2 µM (active) in the test on Dd2; 10.7 µM (active) with GB4; 12.6 µM (active) in the test with JCK; 3.98 µM (active) in the test with N140; 14.1 µM (active) in the test on P93_24; 12.6 µM (active) in the test with P94_40. Besides, the Potency with TAB109 is 7.08 µM (active).
With `Oc1ccc(C(O)CNCCCCCCNCC(O)c2ccc(O)c(O)c2)cc1O` (centres undefined), the Potency in the test on DIV14 is 10.7 µM (active); in the test with DIV17 it was 15.1 µM (active); with Dd2, 10 µM (active); in the test with GB4, 13.5 µM (active); in the test on ICS, 6.31 µM (active); in the test on P93_24, 10 µM (active). For the same compound, the Potency entry with FAB9 and with PC49 was “inactive” throughout.
For the compound `Nc1ccc(S(=O)(=O)Nc2ccc(Cl)nn2)cc1`, the Potency result with DIV14, in the test on DIV17, in the test on DIV30, in the test with GB4, in the test on ICS and in the test with PC26 was “inactive” each time. Also, the Potency with JCK was 0.891 µM (active).
As to `CCCCN(CCCC)CC(O)c1cc(Cl)cc2c1-c1ccc(Cl)cc1/C2=C/c1ccc(Cl)cc1` (centres undefined), the Potency with DIV17 is 0.0135 µM (active); with DIV30, 0.0067 µM (active); in the test with Dd2, 0.0089 µM (active); in the test with ECU it was 0.0056 µM (active); in the test on FAB9, 0.316 µM (active); in the test with HB3, 0.0141 µM (active). In addition, the Potency with ICS was 0.0014 µM (active); in the test on N140, 0.0045 µM (active); in the test on P93_24, 0.0126 µM (active); with P94_40, 0.005 µM (active); in the test on PAD, 0.0056 µM (active); with PC15, 0.0112 µM (active). Moreover, the Potency in the test on SC27B was 0.0112 µM (active); in the test with TAB109, 0.0126 µM (active); in the test on TAB113 it was 0.0056 µM (active).
Turning to `CCCn1cnc2c1c(=O)n(CCCCC(C)=O)c(=O)n2C`, the Potency result in the test on DIV14, with DIV30, with Dd2, in the test on ECU, in the test with FAB9 and in the test on HB3 was “inactive” throughout. The Potency entry with JCK, in the test with N140, with P94_40, in the test on PAD, with PC15 and in the test with PC26 was “inactive” throughout. Moreover, the Potency entry in the test with PC49, in the test with SC27B, in the test on TAB109 and in the test with TAB113 was “inactive” each time.
Turning to `CN(C)CCCN1c2ccccc2Sc2ccc(Cl)cc21`, the Potency with DIV14 is 3.01 µM (active); in the test with DIV17, 4.78 µM (active); in the test with DIV30, 9.53 µM (active); in the test on GB4, 8.49 µM (active); with ICS it was 4.47 µM (active); with PAD, 10 µM (active). In addition, the Potency is 10 µM (active) in the test with PC15, 6.75 µM (active) in the test with PC26 and 7.08 µM (active) with PC49. The Potency entry with FAB9 and in the test with HB3 was “inactive” in each case.
On to `O=C(CCCN1CCN(c2ccccn2)CC1)c1ccc(F)cc1`, for which the Potency result in the test with DIV30, in the test on Dd2, in the test on ECU, in the test on FAB9, in the test with GB4 and with HB3 was “inactive” each time. Further, the Potency result in the test with ICS, in the test on JCK, in the test on N140, with P93_24, with P94_40 and with PAD was “inactive” in each case. The Potency result in the test with PC15, in the test with PC26, with PC49, in the test on SC27B, in the test on TAB109 and in the test with TAB113 was “inactive” throughout.
On to `C[C@]12C[C@H](O)[C@H]3[C@@H](CCC4=CC(=O)CC[C@@]43C)[C@@H]1CC[C@@H]2C(=O)CO`, for which the Potency entry with DIV14, with DIV17, in the test with DIV30, with GB4, in the test on ICS and in the test with PC15 was “inactive” in each case. In the test on PC26, the Potency entry was “inactive”.
